About 8,800 targets were measured; listed, in parts, are those with a hit and a random draw of the rest. About 0.5% of all pairs of compound and target were hits.
Columns and labels:
Experiment in all cases: log2 fold change, soluble protein after heating vs DMSO (PISA); higher = thermal stabilisation; K562 lysate, 10 uM; active = over 0.2 and 3.5 SD of the protein, either way, in both replicates (recomputed)
lapatinib = compound: CS(=O)(=O)CCNCc1ccc(-c2ccc3ncnc(Nc4ccc(OCc5cccc(F)c5)c(Cl)c4)c3c2)o1 [lapatinib]
Summary of the method: (§1)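 Pellets of K562 cells were dounce-homogenised in PBS pH 7.4 with 1 mM MgCl2, and the crude extract was held at 1 mg/mL protein for a 30 min treatment with 10 μM compound. Aliquots were heated for 3 min over 48°C-58°C and pooled before NP-40 was added to 0.5% at 4°C. The supernatant from 21,000xg for 90 min was quantified by TMTpro 16plex LC-MS/MS with channel sums equalised. Values are reported from duplicates as log-two fold change in thermal stability relative to solvent controls.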

pictilisib = compound: CS(=O)(=O)N1CCN(Cc2cc3nc(-c4cccc5[nH]ncc45)nc(N4CCOCC4)c3s2)CC1 [pictilisib]
Summary of the method: as §1

crizotinib = compound: C[C@@H](Oc1cc(-c2cnn(C3CCNCC3)c2)cnc1N)c1c(Cl)ccc(F)c1Cl [crizotinib]
Summary of the method: as §1

[1] = compound: C[C@H](C1=CC=C(C=C1)C(=O)NC2=C3C=CNC3=NC=C2)N
Summary of the method: as §1

duvelisib = compound: C[C@H](Nc1ncnc2nc[nH]c12)c1cc2cccc(Cl)c2c(=O)n1-c1ccccc1 [duvelisib]
Summary of the method: as §1

gandotinib = compound: Cc1cc(Nc2cc(CN3CCOCC3)c3nc(C)c(Cc4ccc(Cl)cc4F)n3n2)n[nH]1 [gandotinib]
Summary of the method: as §1

tozasertib = compound: Cc1cc(Nc2cc(N3CCN(C)CC3)nc(Sc3ccc(NC(=O)C4CC4)cc3)n2)n[nH]1 [tozasertib]
Summary of the method: as §1

doramapimod = compound: Cc1ccc(-n2nc(C(C)(C)C)cc2NC(=O)Nc2ccc(OCCN3CCOCC3)c3ccccc23)cc1 [doramapimod]
Summary of the method: as §1

bafetinib = compound: Cc1ccc(NC(=O)c2ccc(CN3CC[C@H](N(C)C)C3)c(C(F)(F)F)c2)cc1Nc1nccc(-c2cncnc2)n1 [bafetinib]
Summary of the method: as §1

[2] = compound: Cc1cccc(CC(=O)N2CCc3c2ccc(-c2cn(C)c4ncnc(N)c24)c3F)n1
Summary of the method: as §1

Measured: log2 fold change

GBA2 (UniProt Q9HCG7)
inactive: lapatinib -0.062 | pictilisib -0.012 | crizotinib 0.014 | [1] -0.094 | duvelisib 0.06 | gandotinib -0.009 | tozasertib -0.138 | doramapimod 0.055 | bafetinib -0.199 | [2] 0.054

FAM120B (UniProt Q96EK7)
inactive: lapatinib 0.041 | pictilisib -0.012 | crizotinib -0.021 | [1] -0.018 | duvelisib -0.021 | gandotinib -0.051 | tozasertib -0.064 | doramapimod 0.021 | bafetinib -0.045 | [2] 0.045

EXOC5 (UniProt O00471)
inactive: lapatinib -0.012 | pictilisib 0.017 | crizotinib -0.067 | [1] 0.055 | duvelisib -0.027 | gandotinib -0.202 | tozasertib 0.025 | doramapimod 0.027 | bafetinib -0.033 | [2] 0.003

ESRRA (UniProt P11474)
active: [1] 0.444
inactive: lapatinib 0.026 | pictilisib -0.049 | crizotinib -0.025 | duvelisib 0.088 | gandotinib -0.115 | tozasertib 0.088 | doramapimod -0.028 | bafetinib 0.052 | [2] -0.149

ELF2 (UniProt Q15723)
Chain of UniProt Q15723 (Q15723 whole entry, looked up): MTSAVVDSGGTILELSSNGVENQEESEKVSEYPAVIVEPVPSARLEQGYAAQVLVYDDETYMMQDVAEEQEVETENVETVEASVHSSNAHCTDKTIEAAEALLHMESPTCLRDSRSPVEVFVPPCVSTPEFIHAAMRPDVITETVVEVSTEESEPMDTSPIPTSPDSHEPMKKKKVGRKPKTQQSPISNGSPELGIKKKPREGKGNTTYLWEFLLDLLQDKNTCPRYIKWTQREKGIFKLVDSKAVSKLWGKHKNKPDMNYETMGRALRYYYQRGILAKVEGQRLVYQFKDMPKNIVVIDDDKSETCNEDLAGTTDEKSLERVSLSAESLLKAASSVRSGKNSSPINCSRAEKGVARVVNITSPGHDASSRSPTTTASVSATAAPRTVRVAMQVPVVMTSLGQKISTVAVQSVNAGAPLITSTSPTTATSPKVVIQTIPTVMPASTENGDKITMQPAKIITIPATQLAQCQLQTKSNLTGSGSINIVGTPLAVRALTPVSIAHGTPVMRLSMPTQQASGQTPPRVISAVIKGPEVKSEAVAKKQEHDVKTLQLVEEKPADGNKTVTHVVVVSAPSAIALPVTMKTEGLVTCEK
active: lapatinib 0.256
inactive: pictilisib 0.039 | crizotinib -0.085 | [1] 0.033 | duvelisib 0.072 | gandotinib -0.046 | tozasertib -0.033 | doramapimod -0.042 | bafetinib -0.119 | [2] -0.075

FLAD1 (UniProt Q8NFF5)
inactive: lapatinib 0.007 | pictilisib 0.002 | crizotinib -0.024 | [1] 0.021 | duvelisib 0.05 | gandotinib 0.044 | tozasertib -0.052 | doramapimod -0.02 | bafetinib -0.052 | [2] -0.05

FANCD2 isoform 1 (UniProt Q9BXW9)
inactive: lapatinib -0.092 | pictilisib -0.037 | crizotinib -0.221 | [1] -0.086 | duvelisib -0.032 | gandotinib 0.132 | tozasertib -0.069 | doramapimod -0.023 | bafetinib -0.079
active: [2] 0.279

ERBIN isoform 8 (UniProt Q96RT1)
inactive: lapatinib -0.011 | pictilisib 0.012 | crizotinib -0.026 | [1] -0.056 | duvelisib 0.005 | gandotinib 0.012 | tozasertib -0.013 | doramapimod 0.02 | bafetinib -0.002 | [2] 0.029

ETHE1 (UniProt O95571)
Chain of UniProt O95571 (O95571 whole entry, looked up): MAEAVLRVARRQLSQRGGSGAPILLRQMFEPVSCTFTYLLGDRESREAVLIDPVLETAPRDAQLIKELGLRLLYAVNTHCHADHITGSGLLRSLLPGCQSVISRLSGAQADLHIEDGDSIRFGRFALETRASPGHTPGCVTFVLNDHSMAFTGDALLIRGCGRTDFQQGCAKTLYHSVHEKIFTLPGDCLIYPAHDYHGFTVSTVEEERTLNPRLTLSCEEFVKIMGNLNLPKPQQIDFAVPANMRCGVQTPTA
inactive: lapatinib 0.049 | pictilisib -0.049 | crizotinib -0.022 | [1] -0.034 | duvelisib -0.011 | gandotinib 0.016 | tozasertib -0.06 | doramapimod 0.005 | bafetinib 0.038 | [2] 0.018

FCHO1 (UniProt O14526)
inactive: lapatinib -0.034 | pictilisib 0.027 | crizotinib -0.072 | [1] -0.061 | duvelisib -0.025 | gandotinib -0.027 | tozasertib 0.027 | doramapimod -0.039 | bafetinib -0.141 | [2] 0.058

GABPB1 isoform 3 (UniProt Q06547)
inactive: lapatinib -0.057 | pictilisib -0.086 | crizotinib 0.001 | [1] -0.007 | duvelisib 0.068 | gandotinib 0 | tozasertib -0.001 | doramapimod -0.029 | bafetinib -0.149 | [2] 0.043

FREM2 (UniProt Q5SZK8)
inactive: lapatinib -0.077 | pictilisib 0.046 | crizotinib -0.095 | duvelisib 0.06 | gandotinib 0.172 | tozasertib 0.104 | doramapimod 0.07 | bafetinib -0.135 | [2] 0.218
active: [1] -0.318

EWSR1 isoform 5 (UniProt Q01844)
Chain of UniProt Q01844 (Q01844 whole entry, looked up): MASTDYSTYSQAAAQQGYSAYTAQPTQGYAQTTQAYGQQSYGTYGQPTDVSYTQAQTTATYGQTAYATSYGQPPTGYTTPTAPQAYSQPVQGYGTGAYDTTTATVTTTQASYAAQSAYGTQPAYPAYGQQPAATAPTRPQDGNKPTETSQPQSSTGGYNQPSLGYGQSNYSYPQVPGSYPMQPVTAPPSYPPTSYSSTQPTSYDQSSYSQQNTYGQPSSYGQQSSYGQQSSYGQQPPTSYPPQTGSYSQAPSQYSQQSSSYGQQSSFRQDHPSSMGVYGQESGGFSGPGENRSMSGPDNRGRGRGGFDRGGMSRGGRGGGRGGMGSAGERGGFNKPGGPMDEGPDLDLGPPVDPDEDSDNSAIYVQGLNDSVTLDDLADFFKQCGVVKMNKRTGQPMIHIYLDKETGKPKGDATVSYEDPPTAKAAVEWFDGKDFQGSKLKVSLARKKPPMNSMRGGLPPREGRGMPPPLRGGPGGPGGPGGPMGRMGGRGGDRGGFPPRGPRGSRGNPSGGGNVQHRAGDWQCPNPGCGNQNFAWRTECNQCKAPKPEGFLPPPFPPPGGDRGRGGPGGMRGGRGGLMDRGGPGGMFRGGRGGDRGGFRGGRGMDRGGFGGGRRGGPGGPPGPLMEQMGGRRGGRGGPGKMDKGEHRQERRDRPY
inactive: lapatinib -0.008 | pictilisib 0.021 | crizotinib 0.048 | [1] -0.07 | duvelisib -0.047 | gandotinib 0.061 | tozasertib -0.016 | doramapimod -0.025 | bafetinib 0.031 | [2] 0.009

EED, A0A5F9ZI63
inactive: lapatinib 0.047 | pictilisib -0.014 | crizotinib -0.001 | [1] -0.041 | duvelisib -0.006 | gandotinib 0.022 | tozasertib -0.01 | doramapimod 0.006 | bafetinib 0.033 | [2] 0.076

FTL (UniProt P02792)
Chain of UniProt P02792 (P02792 whole entry, looked up): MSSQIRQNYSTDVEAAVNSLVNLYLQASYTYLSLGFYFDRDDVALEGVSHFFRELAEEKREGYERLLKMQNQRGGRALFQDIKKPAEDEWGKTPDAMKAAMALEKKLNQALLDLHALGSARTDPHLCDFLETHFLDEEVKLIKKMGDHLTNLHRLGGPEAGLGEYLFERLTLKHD
inactive: lapatinib -0.072 | pictilisib -0.027 | crizotinib -0.066 | [1] -0.022 | duvelisib -0.001 | gandotinib 0.068 | tozasertib 0.008 | doramapimod -0.024 | bafetinib -0.052 | [2] -0.018

FOXK1 (UniProt P85037)
Chain of UniProt P85037 (P85037 whole entry, looked up): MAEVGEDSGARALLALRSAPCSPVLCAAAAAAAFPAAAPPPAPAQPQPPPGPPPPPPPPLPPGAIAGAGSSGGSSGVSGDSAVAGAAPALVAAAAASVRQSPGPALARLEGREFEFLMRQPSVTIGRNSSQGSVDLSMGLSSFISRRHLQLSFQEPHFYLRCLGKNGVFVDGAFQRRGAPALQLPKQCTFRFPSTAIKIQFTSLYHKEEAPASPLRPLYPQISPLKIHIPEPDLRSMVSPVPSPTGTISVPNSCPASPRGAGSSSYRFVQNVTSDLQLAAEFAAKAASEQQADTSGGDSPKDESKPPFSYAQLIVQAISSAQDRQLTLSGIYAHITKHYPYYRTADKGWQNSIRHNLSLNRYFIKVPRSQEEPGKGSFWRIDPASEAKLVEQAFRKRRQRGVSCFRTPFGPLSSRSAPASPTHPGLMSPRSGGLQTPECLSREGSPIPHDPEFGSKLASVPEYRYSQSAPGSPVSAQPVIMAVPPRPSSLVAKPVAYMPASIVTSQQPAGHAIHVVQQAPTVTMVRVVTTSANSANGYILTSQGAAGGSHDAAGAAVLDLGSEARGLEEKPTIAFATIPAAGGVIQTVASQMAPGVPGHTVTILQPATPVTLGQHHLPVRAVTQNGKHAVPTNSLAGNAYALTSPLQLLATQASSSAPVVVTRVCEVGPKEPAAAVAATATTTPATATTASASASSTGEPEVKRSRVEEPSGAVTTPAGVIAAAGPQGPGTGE
inactive: lapatinib 0.006 | pictilisib -0.036 | crizotinib 0.025 | [1] -0.024 | duvelisib -0.043 | gandotinib 0.002 | tozasertib 0.009 | doramapimod 0.035 | bafetinib 0.029 | [2] 0.034

EXOC6 (UniProt Q8TAG9)
inactive: lapatinib -0.017 | pictilisib -0.04 | crizotinib -0.121 | [1] -0.013 | duvelisib 0 | gandotinib -0.166 | tozasertib 0.029 | doramapimod 0.004 | bafetinib -0.059 | [2] 0.033

ENGASE (UniProt Q8NFI3)
Chain of UniProt Q8NFI3 (Q8NFI3 whole entry, looked up): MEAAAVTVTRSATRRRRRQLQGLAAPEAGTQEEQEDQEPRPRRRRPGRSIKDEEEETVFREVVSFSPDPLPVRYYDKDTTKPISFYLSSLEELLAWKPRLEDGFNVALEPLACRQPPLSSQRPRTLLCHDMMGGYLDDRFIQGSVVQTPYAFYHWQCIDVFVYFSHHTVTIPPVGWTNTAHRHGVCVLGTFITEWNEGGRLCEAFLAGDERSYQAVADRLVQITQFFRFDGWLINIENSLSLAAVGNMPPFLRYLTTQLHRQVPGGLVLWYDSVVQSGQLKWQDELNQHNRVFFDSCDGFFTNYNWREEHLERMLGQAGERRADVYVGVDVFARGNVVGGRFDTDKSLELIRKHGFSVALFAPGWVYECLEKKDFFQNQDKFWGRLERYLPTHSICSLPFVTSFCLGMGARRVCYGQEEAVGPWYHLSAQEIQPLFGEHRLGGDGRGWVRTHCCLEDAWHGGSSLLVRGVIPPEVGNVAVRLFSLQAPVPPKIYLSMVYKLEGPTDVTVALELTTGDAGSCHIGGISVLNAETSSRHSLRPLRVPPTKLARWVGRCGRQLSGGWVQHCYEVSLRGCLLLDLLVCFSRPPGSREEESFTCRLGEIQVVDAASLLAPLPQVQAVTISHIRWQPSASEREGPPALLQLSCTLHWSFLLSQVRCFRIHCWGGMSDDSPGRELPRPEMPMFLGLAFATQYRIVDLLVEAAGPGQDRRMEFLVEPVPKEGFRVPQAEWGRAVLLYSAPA
inactive: lapatinib -0.02 | pictilisib 0 | crizotinib 0.011 | [1] -0.048 | duvelisib -0.025 | gandotinib 0.116 | tozasertib 0.051 | doramapimod 0.033 | bafetinib 0.003 | [2] 0.148

EDC3 (UniProt Q96F86)
inactive: lapatinib -0.007 | pictilisib -0.034 | crizotinib -0.012 | [1] -0.021 | duvelisib 0.014 | gandotinib 0.032 | tozasertib -0.007 | doramapimod 0.024 | bafetinib -0.008 | [2] -0.003

FADS3 (UniProt Q9Y5Q0)
Chain of UniProt Q9Y5Q0 (Q9Y5Q0 whole entry, looked up): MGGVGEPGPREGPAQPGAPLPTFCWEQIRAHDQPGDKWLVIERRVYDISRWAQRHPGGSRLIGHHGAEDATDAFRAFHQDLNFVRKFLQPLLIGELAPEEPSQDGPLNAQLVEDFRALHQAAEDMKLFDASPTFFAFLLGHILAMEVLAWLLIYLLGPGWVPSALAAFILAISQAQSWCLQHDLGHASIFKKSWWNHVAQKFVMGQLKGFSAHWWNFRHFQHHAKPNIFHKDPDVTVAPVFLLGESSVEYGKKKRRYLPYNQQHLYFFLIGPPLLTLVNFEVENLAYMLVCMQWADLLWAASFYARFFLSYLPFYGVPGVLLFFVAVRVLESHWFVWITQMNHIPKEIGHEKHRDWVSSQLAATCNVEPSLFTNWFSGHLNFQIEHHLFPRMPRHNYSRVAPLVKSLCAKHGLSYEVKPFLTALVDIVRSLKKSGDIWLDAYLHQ
inactive: lapatinib 0.13 | pictilisib -0.014 | crizotinib -0.065 | [1] -0.322 | duvelisib -0.09 | gandotinib 0 | tozasertib 0.079 | doramapimod -0.001 | bafetinib -0.131 | [2] -0.309

EXTL2 (UniProt Q9UBQ6)
inactive: lapatinib -0.071 | pictilisib -0.282 | crizotinib 0.032 | [1] -0.138 | duvelisib -0.001 | gandotinib 0.106 | tozasertib 0.028 | doramapimod 0.058 | bafetinib -0.02 | [2] -0.006

ENO1 isoform 2 (UniProt P06733)
Chain of UniProt P06733 (P06733 whole entry, looked up): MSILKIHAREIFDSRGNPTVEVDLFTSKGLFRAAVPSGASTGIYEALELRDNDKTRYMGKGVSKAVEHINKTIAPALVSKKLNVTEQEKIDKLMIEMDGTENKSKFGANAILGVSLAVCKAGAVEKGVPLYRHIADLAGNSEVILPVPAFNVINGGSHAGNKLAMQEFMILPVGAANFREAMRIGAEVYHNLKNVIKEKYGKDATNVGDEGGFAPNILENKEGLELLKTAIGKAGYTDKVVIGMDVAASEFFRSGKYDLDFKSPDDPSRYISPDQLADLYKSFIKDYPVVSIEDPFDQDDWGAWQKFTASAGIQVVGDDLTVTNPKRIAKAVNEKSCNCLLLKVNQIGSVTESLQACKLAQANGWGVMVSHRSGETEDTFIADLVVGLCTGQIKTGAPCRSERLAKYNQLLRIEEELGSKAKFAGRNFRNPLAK
active: [1] -0.285
inactive: lapatinib 0.005 | pictilisib -0.012 | crizotinib -0.019 | duvelisib 0.049 | gandotinib 0.153 | tozasertib 0.026 | doramapimod -0.019 | bafetinib 0.07 | [2] 0.222

FBXO9 (UniProt Q9UK97)
inactive: lapatinib -0.334 | pictilisib -0.107 | crizotinib -0.023 | [1] 0.08 | duvelisib -0.012 | gandotinib -0.141 | tozasertib 0.041 | doramapimod 0.044 | bafetinib 0 | [2] -0.104

GBF1 (UniProt Q92538)
inactive: lapatinib -0.015 | pictilisib -0.023 | crizotinib -0.064 | [1] -0.026 | duvelisib -0.002 | gandotinib -0.108 | tozasertib 0.014 | doramapimod -0.006 | bafetinib -0.043 | [2] 0.049

FKBP1A (UniProt P62942)
Chain of UniProt P62942 (P62942 whole entry, looked up): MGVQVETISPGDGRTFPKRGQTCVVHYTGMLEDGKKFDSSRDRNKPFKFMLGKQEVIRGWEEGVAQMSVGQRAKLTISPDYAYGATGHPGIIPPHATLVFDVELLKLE
inactive: lapatinib -0.011 | pictilisib -0.031 | crizotinib 0.005 | duvelisib 0.074 | gandotinib 0.266 | tozasertib -0.037 | doramapimod -0.04 | bafetinib -0.111 | [2] 0.15
active: [1] -0.814

EHHADH (UniProt Q08426)
Chain of UniProt Q08426 (Q08426 whole entry, looked up): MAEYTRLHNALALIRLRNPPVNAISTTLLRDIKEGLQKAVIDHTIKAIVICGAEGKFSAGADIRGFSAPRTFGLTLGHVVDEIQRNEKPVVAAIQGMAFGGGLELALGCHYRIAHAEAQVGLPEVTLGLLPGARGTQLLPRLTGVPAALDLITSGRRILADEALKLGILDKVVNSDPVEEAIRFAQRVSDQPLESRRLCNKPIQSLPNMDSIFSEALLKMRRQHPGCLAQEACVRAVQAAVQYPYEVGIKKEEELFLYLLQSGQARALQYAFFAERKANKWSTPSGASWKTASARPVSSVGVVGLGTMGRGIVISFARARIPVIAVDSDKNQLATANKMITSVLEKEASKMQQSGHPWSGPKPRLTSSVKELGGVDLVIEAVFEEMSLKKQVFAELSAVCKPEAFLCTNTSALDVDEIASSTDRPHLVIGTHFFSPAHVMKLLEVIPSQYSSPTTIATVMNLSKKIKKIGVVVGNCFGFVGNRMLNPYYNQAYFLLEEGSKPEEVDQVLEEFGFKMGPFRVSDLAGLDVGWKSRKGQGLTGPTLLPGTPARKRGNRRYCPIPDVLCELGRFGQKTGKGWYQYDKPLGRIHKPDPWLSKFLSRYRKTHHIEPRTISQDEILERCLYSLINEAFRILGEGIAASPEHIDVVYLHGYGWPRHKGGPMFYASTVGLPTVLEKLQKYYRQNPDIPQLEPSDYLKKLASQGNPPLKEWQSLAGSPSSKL
inactive: lapatinib -0.037 | pictilisib 0.143 | crizotinib -0.001 | [1] 0.016 | duvelisib 0.051 | gandotinib -0.117 | tozasertib 0.045 | doramapimod 0.048 | bafetinib 0.06 | [2] 0

EEF1AKNMT (UniProt Q8N6R0)
inactive: lapatinib -0.006 | pictilisib -0.046 | crizotinib -0.123 | [1] 0.017 | duvelisib 0.03 | gandotinib -0.133 | tozasertib -0.029 | doramapimod 0.074 | bafetinib -0.014 | [2] -0.024

GEMIN5 (UniProt Q8TEQ6)
inactive: lapatinib -0.025 | pictilisib -0.006 | crizotinib -0.069 | [1] -0.029 | duvelisib 0.001 | gandotinib -0.087 | tozasertib 0.009 | doramapimod 0.012 | bafetinib -0.053 | [2] 0.017

EPS8L2 (UniProt Q9H6S3)
inactive: lapatinib 0.044 | pictilisib -0.03 | crizotinib -0.012 | [1] -0.068 | duvelisib -0.086 | gandotinib 0.061 | tozasertib -0.258 | doramapimod -0.046 | bafetinib -0.101 | [2] 0.207

FAM118B (UniProt Q9BPY3)
inactive: lapatinib 0.022 | pictilisib -0.013 | crizotinib -0.093 | [1] -0.022 | duvelisib 0.045 | gandotinib -0.044 | tozasertib -0.008 | doramapimod 0.048 | bafetinib 0.008 | [2] 0.037

— the supplement of paper PMC10849652
